In the library only some 19% were active in any assay of this set; here they are far more common.
DT40 TDP1 no CPT: qHTS for Inhibitors of human tyrosyl-DNA phosphodiesterase 1 (TDP1): qHTS in cells in absence of CPT. DT40 Tdp1-/- hTDP1 cells, no CPT, ATP luminescence, 48 h. actives 15% (n = 420,000). AID 686978, 2013. Potency, µM (highest dose often 46.2 µM), without a hit: at the highest dose activity change, negative = growth inhibition, most hits filed as inhibitors; note: potency is the fitted concentration of half-maximal effect; % is set by controls: 0 for no effect and ±100 for the full control effect; nearly all actives have a fitted effect of over 55% in size
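Compound effects on proliferation are scored in DT40 Tdp1-/-;hTDP1 cells in the absence of CPT. ATP levels (CellTiter-Glo luminescence) are recorded after a ≥48 hr, 37 °C incubation.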
ASM inhibitor: Inhibitors of Secretory Acid Sphingomyelinase (S-ASM): qHTS; Sphingomyelin phosphodiesterase (Homo sapiens), P17405; placental ASM, HMU-PC fluorogenic substrate, 60 min; Potency, µM (top dose mostly 57.5 µM), for inactives: top-dose activity change, negative = inhibition, actives largely listed as inhibitors; actives 0.006% (n = 340,000); AID 504937, 2011; note: potency is the fitted concentration of half-maximal effect
Target sequence (P17405 47-631 limits assumed): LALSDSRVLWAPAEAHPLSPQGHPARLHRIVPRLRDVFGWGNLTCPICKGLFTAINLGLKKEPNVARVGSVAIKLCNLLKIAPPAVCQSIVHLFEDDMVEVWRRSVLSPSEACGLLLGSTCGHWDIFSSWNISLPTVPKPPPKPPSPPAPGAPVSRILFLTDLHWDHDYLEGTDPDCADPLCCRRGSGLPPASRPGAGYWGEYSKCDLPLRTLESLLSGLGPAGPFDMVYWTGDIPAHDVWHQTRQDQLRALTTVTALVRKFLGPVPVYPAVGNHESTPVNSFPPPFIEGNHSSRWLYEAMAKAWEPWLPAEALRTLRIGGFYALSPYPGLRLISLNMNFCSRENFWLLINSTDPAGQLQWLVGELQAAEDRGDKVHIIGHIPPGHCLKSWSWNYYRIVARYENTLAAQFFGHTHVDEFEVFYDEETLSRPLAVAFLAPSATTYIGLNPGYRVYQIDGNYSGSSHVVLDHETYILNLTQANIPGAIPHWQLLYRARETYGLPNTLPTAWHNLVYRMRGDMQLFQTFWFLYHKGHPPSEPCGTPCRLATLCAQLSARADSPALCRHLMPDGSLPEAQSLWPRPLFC
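qHTS format. ASM enzyme prepared from human placenta hydrolyses the fluorogenic substrate HMU-PC0 (9 uM final) over 60 min at 37 °C after a 10 min compound preincubation.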
TGFb SMAD3 inh: qHTS for Inhibitors of TGF-b. HepG2 CAGA-GFP TGF-b/SMAD3 reporter, GFP fluorescence, 18 h; TGF-beta stimulated, 500 pg/mL final. Potency, µM (titrated, usually from 46.1 µM), for inactives: top-dose activity, negative = inhibition, hits mostly inhibitors. actives 1.2% (n = 410,000). AID 588855, 2011; note: potency is the fitted concentration of half-maximal effect; % is set by controls: 0 for no effect and ±100 for the full control effect; nearly all actives have a fitted effect of over 65% in size
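First, reporter cells (HEPG2 CAGA-GFP) rested 2 h at 37 degrees C. Next, compounds were pinned in and TGF-beta added to 500 pg/mL final. After 18 h, GFP was imaged per cell and summed per well.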
DT40 TDP1 CPT: qHTS for Inhibitors of human tyrosyl-DNA phosphodiesterase 1 (TDP1): qHTS in cells in presence of CPT; actives 12% (n = 420,000); chicken DT40 Tdp1-/-;hTDP1 cells + 20 nM CPT, ATP luminescence, 48 h; Potency, µM (top dose mostly 46.2 µM), without a hit: top-dose activity change, negative = growth inhibition, hits mostly inhibitors; note: potency is the fitted concentration of half-maximal effect; % is set by controls: 0 for no effect and ±100 for the full control effect; nearly all actives have a fitted effect of over 55% in size
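Chicken DT40 Tdp1-/- cells complemented with human TDP1, 400 cells/well, exposed to compounds plus 20 nM camptothecin for at least 48 h at 37 C; viability read as ATP content by CellTiter-Glo luminescence.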
IL-1B inflam inh: qHTS for Inhibitors of Inflammasome Signaling: IL-1-beta AlphaLISA Primary Screen | THP-1 LPS/ATP IL-1B secretion, AlphaLISA, 16 h; hits give low values | activity change, % at 57.5 µM | actives 4.7% (n = 360,000); in the data active = activity change below about -50%; inconclusive = mostly about -30% to -49%; note: % is set by controls: 0 for no effect and ±100 for the full control effect
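THP-1 cells pretreated 1 hr with compounds (up to 57.5 uM final), then stimulated with LPS (250 ng/mL final) plus ATP (1.25 mM final); secreted IL-1B measured by AlphaLISA after 16 hr, decreased signal indicating inhibition.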
HepG2 tox: qHTS for Inhibitors of TGF-b: Cytotox Counterscreen. Potency, µM (series often up to 46.1 µM), for the others: at the highest dose activity change, negative = cytotoxicity, hits mostly cytotoxic. HepG2 CAGA-GFP viability, ATP luminescence, 18 h. AID 588856, 2011. actives 0.76% (n = 410,000); note: potency is the fitted concentration of half-maximal effect
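HepG2 CAGA-GFP cells (1000/well, DMEM with 1% FBS) received compound, then TGF-beta at 500 pg/mL final, and were incubated 18 hours at 37 degrees C. Viability was read by CellTiter-Glo luminescence. Media-only wells were set as complete cell-killing and DMSO as no toxicity.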
The depositor's hits bear a star; ? = inconclusive; . = no result given. Unless noted, calls come from the whole dose curve; as a rule, active = well fitted curve in the direction sought with a large enough effect; inconclusive = small, poorly fitted or top-dose-only effect, or another doubt; inactive = no such curve, though single readings can be large; an effect the other way counts as inactive or inconclusive.

SMILES	DT40 TDP1 no CPT	ASM inhibitor	TGFb SMAD3 inh	DT40 TDP1 CPT	IL-1B inflam inh	HepG2 tox
O=C(CCCCC(=O)N1CCOCCOCCOCC1)OCc1ccccc1	-8.8%	-4.1%	0.0%	-1.6%	20.5	-47.3%
Fc1ccccc1Cc1noc(CN2CCCC(CN3CCOCC3)C2)n1 (centres undefined)	-1.0%	7.2%	0.7%	21.3%	22.7	4.8%
Cc1ccc(SCC(=O)NNC(=O)CNC(=O)c2ccc(Br)cc2)cc1	?	2.9%	-1.3%	-29.3%	15.6	-10.7%
CCOc1ccccc1N(CC(=O)Nc1ccc(OC)c(Cl)c1)S(=O)(=O)c1ccccc1	.	.	0.6%	.	.	-15.6%
CN1CCN(CC(O)COC(c2ccccc2)c2ccccc2)CC1 (centres undefined)	-13.6%	-1.5%	13.2%	1.0%	-8.0	15.4%
C=CCc1cccc(/C=N/NC(=O)C(C)Nc2ccc(C)cc2)c1O (centres undefined)	8.2µM*	12.8%	?	16.4µM*	0.0	-70.4%
CCc1nc2ccc(C(=O)NCc3ccc(OC)cc3)cn2c1N(C)Cc1ccc(OC)cc1	20.6µM*	.	0.2%	?	-11.1	-23.5%
CC(OC(=O)[C@H](C)NC(=O)c1ccccc1Cl)C(=O)NCc1ccc2c(c1)OCO2 (some centres undefined)	-0.3%	.	-24.2%	6.9%	-10.6	-18.5%
COc1cccc(-n2c(=O)c3cc(OC)c(OC)cc3n(CC(=O)Nc3ccccc3)c2=O)c1	?	.	-33.2%	?	.	2.3%
O=C(NCCc1nc2ccccc2n1CCCOc1ccc(Cl)cc1)C1CCCCC1	?	.	17.8µM*	?	.	-97.5%
O=C(Nc1ccc(N2CCOCC2)cc1)c1cc(-c2ccncc2)nc2ccccc12	?	-3.4%	?	20.6µM*	-2.1	-39.3%
O=C(c1nc2ccc(Cl)cn2c1CNCC[C@@H]1C[C@@H]2C=C[C@H]1C2)N1CCCCCCC1	?	-0.3%	?	?	-72.1*	-36.6%
O=S(=O)(NCCCN1CCOCC1)c1ccc(Cl)s1	23.1µM*	1.4%	-27.8%	?	1.9	1.4%
COc1ccc(C2=NOC(Cn3nc(-c4ccccc4)cc3C(=O)NCc3ccc(C)cc3)C2)cc1 (centres undefined)	-14.3%	-10.0%	1.0%	-25.6%	0.0	0.2%
O=C(COc1ccc2ccccc2c1CN1CCOCC1)N1CCc2ccccc21	?	-0.8%	?	?	-73.9*	12.6µM*
CCN1C[C@@H]2[C@@H]3C(=O)N(C)C(=O)[C@@H]3[C@](Cc3ccccc3)(C(=O)OC)N2C1=NC1CCCCC1	20.6µM*	2.6%	17.7%	?	11.8	3.5%
Oc1ccc(Cl)cc1-c1cc(C(F)(F)C(F)F)nc(-c2ccccc2)n1	16.4µM*	-10.2%	?	29.1µM*	13.9	2.1%
CCCNc1c(NS(=O)(=O)c2ccc(C)cc2C)c(=O)oc2ccccc12	-9.3%	8.8%	?	-9.9%	?	4.5%
Cn1ccc2c(-c3ccc(C(F)(F)F)cc3)cc3c(c21)C1CCC3O1 (centres undefined)	16.4µM*	.	?	23.1µM*	4.1	-25.8%
CCc1ccc(/C=C/c2c([N+](=O)[O-])c(=O)n(C)c(=O)n2C)cc1	?	-1.2%	-24.5%	?	-98.4*	-14.0%
O=C(Nc1nnc(SCc2ccccc2F)s1)C1=COCCO1	6.1%	1.3%	13.2%	2.6%	-0.2	3.9%
COc1ccccc1CNC(=O)c1cc2cccc3c2n1CC(C)S3 (centres undefined)	23.1µM*	.	0.0%	20.6µM*	.	-36.7%
COc1ccccc1CNC(=O)COC(=O)c1ccccn1	-1.1%	-4.7%	3.5%	29.9%	-0.3	14.3%

Screens deposited in PubChem by National Center for Advancing Translational Sciences (NCATS).
